PI4K2A block: qHTS for small molecular inhibitors of PI4K2A | purified PI4K2A, ADP-Glo luminescence, 1 h; hits give low values | AID 1346378, 2018 | Phosphatidylinositol 4-kinase type 2-alpha (Homo sapiens), Q9BTU6 | activity change, negative = inhibition, % at 76.9 µM | actives 0.13% (n = 420,000); in the data active = activity change below about -50%; inconclusive = mostly about -30% to -49%;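 also: -100% = wells without enzyme as full effect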
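In this quantitative HTS, ADP production by PI4K2A was quantified luminescently after 1 h at ambient temperature; 100 microM adenosine served as plate-quality control.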
POLB inh: qHTS Assay for Inhibitors of DNA Polymerase Beta; Potency, µM (top dose mostly 114 µM), without a hit: top-dose activity change, negative = inhibition, most hits filed as inhibitors; P06746; actives 1.3% (n = 340,000); AID 485314, 2010; Pol beta primer extension/strand displacement, fluorescence kinetic; also: potency is read from the fitted curve at half-maximal effect; % is scaled to controls: 0 for no effect and ±100 for the full control effect
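Human Pol beta at 10 nM; strand-displacement substrate 50 nM final. Compound exposure 15 min at room temperature before start, reaction 10 min at room temperature.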
PI5P4K alpha inh: qHTS for Inhibitors of phosphatidylinositol 5-phosphate 4-kinase (PI5P4K); PI5P4Kalpha enzyme, ADP-Glo luminescence, 60 min; hits give low values; Phosphatidylinositol 5-phosphate 4-kinase type-2 alpha (Homo sapiens), P48426; max response, %; actives 1.2% (n = 330,000); active = max response of -50% or lower; inconclusive = between -30% and -50%; inactive = -30% or higher; also: value at the top dose of about 77 µM; % is scaled to controls: 0 for no effect and ±100 for the full control effect
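Enzyme plus substrate dispensed, test compounds pinned in, then ATP (5 microM final) added. After 60 min at RT, ADP-Glo reagent 1 for 45 min and reagent 2 for 30 min preceded luminescence imaging.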
POLK inh: qHTS for Inhibitors of Polymerase Kappa; DNA polymerase kappa (Homo sapiens), Q9UBT6; purified Pol kappa, fluorescent DNA synthesis assay, 10 min; actives 0.53% (n = 400,000); Potency, µM (highest dose often 107 µM), for inactives: at the highest dose activity, negative = inhibition, hits mostly inhibitors; also: potency is read from the fitted curve at half-maximal effect; % is scaled to controls: 0 for no effect and ±100 for the full control effect
Target sequence (Q9UBT6 whole entry, looked up): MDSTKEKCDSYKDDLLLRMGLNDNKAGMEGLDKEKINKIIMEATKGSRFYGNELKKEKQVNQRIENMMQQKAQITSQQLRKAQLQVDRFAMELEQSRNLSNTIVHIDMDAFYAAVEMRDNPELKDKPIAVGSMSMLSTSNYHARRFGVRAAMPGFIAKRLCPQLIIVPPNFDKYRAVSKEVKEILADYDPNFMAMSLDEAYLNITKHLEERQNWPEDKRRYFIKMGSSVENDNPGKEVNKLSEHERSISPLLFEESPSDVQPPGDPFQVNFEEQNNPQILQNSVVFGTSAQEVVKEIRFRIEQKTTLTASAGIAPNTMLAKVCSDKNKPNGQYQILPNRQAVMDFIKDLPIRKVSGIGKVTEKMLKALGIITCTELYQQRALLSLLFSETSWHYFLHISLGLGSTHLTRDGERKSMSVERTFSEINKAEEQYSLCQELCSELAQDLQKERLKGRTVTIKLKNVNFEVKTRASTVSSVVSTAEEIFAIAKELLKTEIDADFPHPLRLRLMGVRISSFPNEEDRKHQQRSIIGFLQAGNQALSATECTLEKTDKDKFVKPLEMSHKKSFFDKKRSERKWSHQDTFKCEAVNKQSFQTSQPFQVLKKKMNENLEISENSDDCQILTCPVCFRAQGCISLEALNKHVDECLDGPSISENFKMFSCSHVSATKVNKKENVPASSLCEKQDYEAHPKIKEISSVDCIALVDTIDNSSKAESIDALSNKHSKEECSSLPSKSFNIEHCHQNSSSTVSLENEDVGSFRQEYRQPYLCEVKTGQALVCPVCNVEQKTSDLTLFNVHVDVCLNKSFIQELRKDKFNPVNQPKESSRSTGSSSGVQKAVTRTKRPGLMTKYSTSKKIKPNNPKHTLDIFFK
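Readout: fluorescence, taken kinetically at 0 and 10 min. Conditions: 10 nM Pol kappa, 15 min RT compound preincubation, 50 nM substrate final. Controls: enzyme-free buffer wells.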
Pol iota inh: qHTS for Inhibitors of Polymerase Iota; Pol iota fluorescent replication assay, 10 min; Potency, µM (top dose mostly 115 µM), for the others: at the top dose activity, negative = inhibition, most hits filed as inhibitors; actives 1% (n = 390,000); AID 588590, 2011; also: potency is read from the fitted curve at half-maximal effect
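Fluorescent replication assay read twice, at 0 min and 10 min after adding 50 nM (final) substrate. Enzyme (10 nM) and compounds were first incubated 15 min at room temperature; enzyme-free buffer wells were negative controls.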
POLH inh: qHTS for Inhibitors of Polymerase Eta | DNA polymerase eta (Homo sapiens), Q9Y253 | recombinant Pol eta, fluorescent DNA replication assay | Potency, µM (series often up to 114 µM), inactives show at the top dose activity change, negative = inhibition, actives largely listed as inhibitors | actives 1.2% (n = 390,000) | AID 588591, 2011; also: potency is read from the fitted curve at half-maximal effect; % is scaled to controls: 0 for no effect and ±100 for the full control effect
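Fluorescent replication assay: 50 nM final substrate added after a 15 min room-temperature compound preincubation with 10 nM enzyme. Signal taken at 0 min and again at 10 min.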
The depositor's hits bear a star; i = inactive; ? = inconclusive; · = not tested or not shown; ! = not confirmed by another sample; [ ] = remark or other dose. In the library only some 2.8% were active in any assay of this set; here they are far more common. Unless noted, calls follow the shape of the dose curve; as a rule, active = well fitted inhibition curve with a large enough effect; inconclusive = small, poorly fitted or top-dose-only effect, or another doubt; inactive = no such curve, though single readings can be large or run the other way.

SMILES	PI4K2A block	POLB inh	PI5P4K alpha inh	POLK inh	Pol iota inh	POLH inh
COP(=O)(OC)/C(C=O)=N/Nc1ccc([N+](=O)[O-])cc1	-2.2	22.4µM*	-1.1	0.1%	36.2%	-1.3%
COC1=C(C)C(=O)c2c(c(COC(N)=O)c3n2C[C@@H]2[C@@H]3N2C)C1=O (stereo partly specified)	·	·	·	?	56.2µM*	·
C[C@H]1CNCCc2ccc(Cl)cc21	-3.2	·	·	·	·	·
COc1cc2c3c(c1OC)-c1cc(O)ccc1CC3NCC2 (stereo unspecified)	-1.3	-23.9%	-5.5	-12.2%	-13.9%	-4.2%
Cc1ccc(NC2C(=O)NC(=O)NC2=O)cc1	-58.9*	·	0.6	-15.1%	0.708µM*	79.4µM*
O=C1NC(=O)C(Nc2ccccc2)C(=O)N1	?	·	8.6	-5.8%	3.16µM*	4.2%
Nc1ccccc1C(=O)OCC(O)CO (stereo unspecified)	1.2	·	·	·	·	·
COc1ccc2oc(=O)c(C(=O)NCCc3c(C)[nH]c4ccc(F)cc34)cc2c1	0.1	23.4%	·	4.4%	?	-16.3%
Cc1cccc(NC(=O)c2cc3c(=O)n4ccccc4nc3n2C)c1C	-2.3	?	·	-12.1%	-11.2%	-13.9%
C[C@H]1C[C@H](C)C(=O)[C@@H]([C@H](O)CC2CC(=O)NC(=O)C2)C1	·	·	·	-4.2%[19.4 µM]	·	·
CCN(CC)CCN=Cc1c(O)n(CCc2ccccc2)c(=O)[nH]c1=O	-14.0	3.2%	-22.0	0.3%	?	-1.3%
CN1CCc2cc3c(c4c2C1Cc1ccccc1-4)OCO3 (stereo unspecified)	-6.5	15.8µM*	-7.7	-1.9%	?	3.0%
COc1cc(C=C2C(=O)NC(=O)NC2=O)ccc1O	?	0.9%	-29.2	5.6%	-16.7%	11.4%
COc1cc2c(cc1OC)-c1c(OC)c(OC)cc3c1[C@H](C2)[N+](C)(C)CC3	-6.5	50.1µM*	-2.9	-35.2%	?	-1.1%
CC(n1cc(C[C@H](N)C(=O)O)c2ccccc21)n1cc(C[C@H](N)C(=O)O)c2ccccc21	·	·	·	0.8%[19.4 µM]	·	·
COc1ccc(CN2C(=O)NC(=O)/C(=C/c3cc(OC)c(OC)c(OC)c3)C2=O)cc1	-17.1	-2.0%	-50.7*	-7.2%	21.2%	0.7%
Cn1cccc1/C=C1/C(=O)NC(=O)N(Cc2ccc(F)cc2)C1=O	-24.7	1.4%	-65.4*	70.8µM*	39.8µM*	79.4µM*
CCCCn1c(O)c(/C=N/NC(=O)c2ccncc2)c(=O)[nH]c1=O	-0.8	-7.4%	-65.4*	-10.3%	22.4%	-10.4%
C[C@H]1[C@@H]2Cc3ccc(O)cc3[C@@]1(C)CCN2C	-1.4	·	·	·	·	·
O=[N+]([O-])c1cccc(C2N3CCCN23)c1 (stereo unspecified)	3.9	90.7%	1.3	-1.2%	17.5%	-17.2%
CCC(C)c1ccc(N2C(=O)NC(=O)/C(=C/c3cccn3CCOc3ccc(C)cc3)C2=O)cc1 (stereo unspecified)	-2.6	11.4%	-58.0*	-73.7%	35.5µM*	6.8%
Cc1ccc2nc3sc(=O)sc3nc2c1	·	·	·	5.9%[60.1 µM]	·	·
CCN(CC)C(=O)c1ccc2c(c1)C1C(Cl)C(Sc3ccccc3[N+](=O)[O-])CC1C(C(=O)O)N2 (stereo unspecified)	-22.7	50.1µM*	-59.5*	?	?	17.8µM*
CCOc1ccc(/C=C2/C(=O)NC(=O)N(CCc3ccc(F)cc3)C2=O)cc1	-23.0	-6.0%	-54.9*	-7.8%	-10.3%	-6.4%
COCCOCCO	i	·	·	·	·	·
SMILES	PI4K2A block	POLB inh	PI5P4K alpha inh	POLK inh	Pol iota inh	POLH inh
Cc1cc(C)cc(NC(=O)Cn2cc(C(=O)c3cccs3)c3ccccc32)c1	-2.7	?	·	-7.2%	-14.4%	-21.8%
O=C(O)CCn1cc(C=C2C(=O)NC(=S)NC2=O)c(-c2cccc(Cl)c2)n1	-13.1	-17.1%	-86.3*	-35.2%	64.3%	?
O=[N+]([O-])c1ccc(NCc2ccccc2)c2nonc12	-6.1	1.3%	-0.6	-25.9%	31.6µM*	-25.4%
CCc1ccc(NC(=O)CN2C(=O)C3(SCC(=O)N3c3ccc(F)c(F)c3)c3ccccc32)cc1 (stereo unspecified)	6.7	0.9%	·	-14.5%	?	-11.2%
O=[N+]([O-])c1ccc(NCc2ccc(Cl)cc2)c2ccncc12	-2.7	-11.4%	-1.6	4.0%	42.2%	-16.2%
O=C(O)c1ccc2c(c1)C1C(Cl)C(Sc3ccccc3[N+](=O)[O-])CC1C(c1cccc([N+](=O)[O-])c1)N2 (stereo unspecified)	-19.0	?	?	50.1µM*	?	22.4µM*
S=C1CN=C(c2ccccc2Cl)c2cc(Cl)ccc2N1	3.0	-24.9%	0.7	-7.4%	74.7%	-30.7%
Sc1ccccc1Cl	2.4	·	·	·	·	·
COc1cc(/C=C2\C(=O)NC(=O)N(CCc3ccc(F)cc3)C2=O)ccc1O	-53.4*	0.4%	-77.8*	-20.3%	?	-0.5%
O=C(O)CCn1cc(C=C2C(=O)NC(=O)NC2=O)c(-c2ccc(Br)cc2)n1	-26.9	21.6%	?	-16.2%	?	11.3%
O=C1NC(=S)NC(=O)C1C(=O)Nc1ccccc1	·	·	·	-9.1%[60.1 µM]	·	·
O=C(O)c1cccc2c1NC(c1cccc([N+](=O)[O-])c1)C1CC(Sc3ccccc3[N+](=O)[O-])C(Cl)C21 (stereo unspecified)	-4.1	?	-22.8	?	?	31.6µM*
CCN1C(=O)C(=C2C=C(C)OC(C)=C2)C(=O)N(CC)C1=S	4.7	-10.3%	2.1	-2.9%[60.1 µM]	-5.6%	-9.1%
COc1ccc2c3c1O[C@H]1[C@H](O)CC[C@H]4[C@@H](C2)N(C)CC[C@@]341	i	·	·	·	·	·
CN1CCN(C2=Nc3cc(Cl)ccc3Nc3ccccc32)CC1	-3.2	?	11.3	-6.0%[60.1 µM]	79.4µM*!	-12.0%
Cc1ccc(C2NC(=S)NC(c3ccc(C)cc3)C23C(=O)NC(=O)NC3=O)cc1 (stereo unspecified)	-5.0	32.2%	3.2	-7.2%	8.0%	-9.8%
C=CCN1C(=O)NC(=O)/C(=C/c2cccn2C)C1=O	-23.1	2.4%	?	-9.3%	?	0.2%
COP(=O)(OC)C(Nc1ccc([N+](=O)[O-])cc1)c1ccccc1 (stereo unspecified)	1.4	20.5%	-3.1	-2.1%	127.0%	0.6%
O=C(N/N=C/c1c(O)n(CCc2ccccc2)c(=O)[nH]c1=O)c1ccccc1	0.9	?	-76.7*	-3.9%	153.2%	-20.5%
Cc1ccc(N2C(=O)NC(=O)/C(=C\c3cccn3C(C)(C)C)C2=O)cc1	-17.3	-0.8%	-2.2	-2.3%	0.6%	-10.5%

Screening results (PubChem BioAssay)
